In PubChem BioAssay AID1159580 (chemical genetic matrix, 2015):
Among all 5,500 compounds or so, about 2,000 (36%) were called active. About 18% were inconclusive and are not listed. Rule as the data show it: active = normalized growth mostly below about 0.91 (no sharp cut-off); inconclusive = no clear call, values can overlap the other calls; inactive = mostly above about 0.92. This is one part of the list.

Assay: chemical genetic growth profiling, strain panel (AID 1159580);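 also: tested at 20 µM; growth read once vehicle control cultures reached saturation at 30 °C; 1 = growth at the plate median or of vehicle wells; lower values mean less growth of the strain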
Conditions: growth OD
[1] = S. cerevisiae deletion strains, locus YDL101C, strain DUN1, active compounds read low
[2] = S. cerevisiae deletion strains, locus YAL013W, strain DEP1, active compounds read low
[3] = S. cerevisiae deletion strains, locus YBR229C, strain ROT2, active compounds read low
[4] = S. cerevisiae deletion strains, locus YCL061C, strain MRC1, active compounds read low
[5] = S. cerevisiae deletion strains, locus YDR150W, strain NUM1, active compounds read low
[6] = S. cerevisiae deletion strains, locus YEL061C, strain CIN8, active compounds read low
[7] = S. cerevisiae deletion strains, locus YGR078C, strain PAC10, active compounds read low
[8] = S. cerevisiae deletion strains, locus YHR030C, strain SLT2, active compounds read low
[9] = S. cerevisiae deletion strains, locus YHR087W, strain rtc3, active compounds read low
[10] = S. cerevisiae deletion strains, locus YJR043C, strain POL32, active compounds read low
[11] = S. cerevisiae deletion strains, locus YJR075W, strain HOC1, active compounds read low
[12] = S. cerevisiae deletion strains, locus YLR039C, strain RIC1, active compounds read low
[13] = S. cerevisiae deletion strains, locus YLR058C, strain SHM2 (second series), active compounds read low
[14] = S. cerevisiae deletion strains, locus YLR085C, strain ARP6, active compounds read low
[15] = S. cerevisiae deletion strains, locus YLR262C, strain YPT6, active compounds read low
[16] = S. cerevisiae deletion strains, locus YML094W, strain GIM5, active compounds read low
[17] = S. cerevisiae deletion strains, locus YMR219W, strain ESC1, active compounds read low
[18] = S. cerevisiae deletion strains, locus YMR263W, strain SAP30, active compounds read low
[19] = S. cerevisiae deletion strains, locus YMR307W, strain GAS1, active compounds read low
[20] = S. cerevisiae deletion strains, locus YNL128W, strain TEP1, active compounds read low
[21] = S. cerevisiae deletion strains, locus YNL153C, strain GIM3, active compounds read low
[22] = S. cerevisiae deletion strains, locus YNL298W, strain CLA4 (second series), active compounds read low
[23] = S. cerevisiae deletion strains, locus YNL322C, strain KRE1, active compounds read low
[24] = S. cerevisiae deletion strains, locus YNR030W, strain Alg12, active compounds read low
[25] = S. cerevisiae deletion strains, locus YPL055C, strain LGE1, active compounds read low
[26] = S. cerevisiae deletion strains, locus YPL241C, strain CIN2, active compounds read low
[27] = S. cerevisiae deletion strains, locus YPR135W, strain CTF4, active compounds read low

Measured: normalized growth

O=C(Nc1ccc(F)cc1)c1cc(Br)ccc1O
inactive: S. cerevisiae deletion strains, locus YAR019C, strain CDC15, active compounds read low 0.91 | S. cerevisiae deletion strains, locus YBL105C, strain PKC1, active compounds read low 0.907 | S. cerevisiae deletion strains, locus YBR135W, strain CKS1, active compounds read low 0.901 | S. cerevisiae deletion strains, locus YBR136W, strain MEC1, active compounds read low 0.913 | S. cerevisiae deletion strains, locus YBR160W, strain CDC28, active compounds read low 0.899 | S. cerevisiae deletion strains, locus YDL028C, strain MPS1, active compounds read low 0.909 | [1] 0.952 | S. cerevisiae deletion strains, locus YDL108W, strain KIN28, active compounds read low 0.897 | S. cerevisiae deletion strains, locus YDL132W, strain cdc53, active compounds read low 0.94 | S. cerevisiae deletion strains, locus YDL214C, strain PRR2, active compounds read low 0.867 | S. cerevisiae deletion strains, locus YDR226W, strain ADK1, active compounds read low 0.941 | S. cerevisiae deletion strains, locus YDR477W, strain SNF1, active compounds read low 0.882 | S. cerevisiae deletion strains, locus YER123W, strain YCK3, active compounds read low 0.806 | S. cerevisiae deletion strains, locus YER133W, strain GLC7, active compounds read low 0.908 | S. cerevisiae deletion strains, locus YFL029C, strain CAK1, active compounds read low 0.894 | S. cerevisiae deletion strains, locus YFR003C, strain YPI1, active compounds read low 0.907 | S. cerevisiae deletion strains, locus YFR019W, strain FAB1, active compounds read low 0.901 | S. cerevisiae deletion strains, locus YGR040W, strain KSS1, active compounds read low 0.797 | S. cerevisiae deletion strains, locus YGR052W, strain FMP48, active compounds read low 0.901 | S. cerevisiae deletion strains, locus YGR092W, strain DBF2, active compounds read low 0.614 | S. cerevisiae deletion strains, locus YHR079C, strain IRE1, active compounds read low 0.827 | S. cerevisiae deletion strains, locus YHR082C, strain KSP1, active compounds read low 0.813 | S. cerevisiae deletion strains, locus YHR205W, strain SCH9, active compounds read low 0.615 | S. cerevisiae deletion strains, locus YIL147C, strain SLN1, active compounds read low 0.918 | S. cerevisiae deletion strains, locus YJL095W, strain BCK1, active compounds read low 0.791 | S. cerevisiae deletion strains, locus YJL128C, strain PBS2, active compounds read low 0.957 | S. cerevisiae deletion strains, locus YJL157C, strain FAR1, active compounds read low 0.83 | S. cerevisiae deletion strains, locus YJR016C, strain ILV3, active compounds read low 0.923 | S. cerevisiae deletion strains, locus YJR066W, strain TOR1 (second series), active compounds read low 0.904 | S. cerevisiae deletion strains, locus YJR066W, strain TOR1, active compounds read low 0.786 | S. cerevisiae deletion strains, locus YKL048C, strain ELM1, active compounds read low 0.891 | S. cerevisiae deletion strains, locus YKL067W, strain YNK1, active compounds read low 0.853 | S. cerevisiae deletion strains, locus YKL101W, strain HSL1, active compounds read low 0.817 | S. cerevisiae deletion strains, locus YKL193C, strain SDS22, active compounds read low 0.901 | S. cerevisiae deletion strains, locus YKL203C, strain TOR2, active compounds read low 0.873 | S. cerevisiae deletion strains, locus YLR133W, strain CKI1, active compounds read low 0.835 | S. cerevisiae deletion strains, locus YLR403W, strain SFP1, active compounds read low 0.834 | S. cerevisiae deletion strains, locus YML070W, strain DAK1, active compounds read low 0.86 | S. cerevisiae deletion strains, locus YMR001C, strain CDC5, active compounds read low 0.908 | S. cerevisiae deletion strains, locus YMR205C, strain PFK2 (second series), active compounds read low 0.832 | S. cerevisiae deletion strains, locus YNL006W, strain LST8, active compounds read low 0.923 | S. cerevisiae deletion strains, locus YNL020C, strain ARK1, active compounds read low 0.797 | S. cerevisiae deletion strains, locus YNL161W, strain CBK1, active compounds read low 0.913 | S. cerevisiae deletion strains, locus YNL183C, strain NPR1, active compounds read low 0.758 | S. cerevisiae deletion strains, locus YNL207W, strain RIO2, active compounds read low 0.907 | S. cerevisiae deletion strains, locus YNL222W, strain SSU72, active compounds read low 0.902 | S. cerevisiae deletion strains, locus YNL307C, strain MCK1 (second series), active compounds read low 0.776 | S. cerevisiae deletion strains, locus YOL078W, strain AVO1, active compounds read low 0.898 | S. cerevisiae deletion strains, locus YOL136C, strain PFK27, active compounds read low 0.837 | S. cerevisiae deletion strains, locus YOR061W, strain CKA2, active compounds read low 0.773 | S. cerevisiae deletion strains, locus YOR119C, strain RIO1, active compounds read low 0.881 | S. cerevisiae deletion strains, locus YOR231W, strain MKK1, active compounds read low 0.845 | S. cerevisiae deletion strains, locus YOR329C, strain SCD5, active compounds read low 0.912 | S. cerevisiae deletion strains, locus YPL031C, strain PHO85, active compounds read low 0.865 | S. cerevisiae deletion strains, locus YPL153C, strain RAD53, active compounds read low 0.777 | S. cerevisiae deletion strains, locus YPL204W, strain HRR25, active compounds read low 0.862 | S. cerevisiae deletion strains, locus YPL209C, strain IPL1, active compounds read low 0.909 | S. cerevisiae deletion strains, locus YPR025C, strain CCL1, active compounds read low 0.907 | S. cerevisiae deletion strains, locus YPR106W, strain ISR1, active compounds read low 0.914 | S. cerevisiae deletion strains, locus YPR111W, strain DBF20, active compounds read low 0.893 | S. cerevisiae deletion strains, strain NNK1, active compounds read low 0.927 | S. cerevisiae deletion strains, strain TSCII, active compounds read low 0.902
active: S. cerevisiae deletion strains, locus YDL017W, strain CDC7, active compounds read low 0.898 | S. cerevisiae deletion strains, locus YDR052C, strain DBF4, active compounds read low 0.905 | S. cerevisiae deletion strains, locus YDR054C, strain cdc34, active compounds read low 0.876 | S. cerevisiae deletion strains, locus YFL009W, strain cdc4, active compounds read low 0.887 | S. cerevisiae deletion strains, locus YFR028C, strain CDC14, active compounds read low 0.863 | S. cerevisiae deletion strains, locus YLR113W, strain HOG1, active compounds read low 0.804 | S. cerevisiae deletion strains, locus YMR277W, strain FCP1, active compounds read low 0.884 | S. cerevisiae deletion strains, locus YPL256C, strain CLN2, active compounds read low 0.837

Nc1c(Cl)cc(C(=O)Nc2cc(Cl)cc(Cl)c2)cc1Cl
active: [2] 0.897 | [8] 0.496 | [10] 0.907 | [12] 0.77 | [19] 0.651 | [22] 0.825 | [24] 0.778 | [25] 0.8 | [26] 0.821
inactive: [3] 0.957 | [4] 0.994 | [1] 1.02 | S. cerevisiae deletion strains, locus YDL134C, strain PPH21, active compounds read low 0.978 | [5] 0.934 | [6] 0.956 | [7] 0.977 | [9] 0.935 | [11] 0.97 | [13] 0.99 | [14] 0.842 | [15] 0.847 | [16] 0.872 | [17] 0.976 | [18] 0.934 | [20] 0.982 | [21] 0.984 | [23] 1 | [27] 0.894 | S. cerevisiae strains, strain wild type, active compounds read low 0.956

CCCCC#Cc1ccc(C(=O)NNC(=O)Nc2cc(Cl)cc(Cl)c2)o1
inactive: [2] 1.03 | [3] 1.01 | [4] 0.981 | [1] 1.02 | [5] 0.963 | [6] 0.963 | [7] 1 | [8] 1.01 | [9] 1.01 | [10] 0.998 | [11] 0.973 | [12] 1.03 | [13] 1.01 | [14] 1.07 | [15] 1.05 | [16] 1 | [17] 1.01 | [18] 1.07 | [19] 1 | [20] 0.995 | [21] 0.995 | [22] 1.03 | [23] 1.03 | [24] 0.995 | [25] 1.03 | [26] 1.02 | [27] 0.931
